# Reference: PubChem BioAssay (NCATS)
# Values without a mark were called inactive. The rule behind the calls is not given here.
# System: HIV-1 nucleocapsid protein NCp7 (binding to TG oligonucleotide)
# Assay: HIV Nucleocapsid (AID 346);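 note: potency is for inhibitors that block NC binding and lower polarization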
# Details: HIV-1 NC / fluorescein-TGTGTGTG probe, fluorescence polarization
# In short: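 10 nM TG4xF probe with 100 nM nucleocapsid protein in high-salt Hepes pH 7.5 (250mM NaCl) containing 1uM ZnCl2 and reducing agents. Compound inhibition of binding was read as fluorescein polarization after 1 hr at room temperature.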
# Potency is the fitted concentration of half-maximal effect.
row,Compound,Potency [µM]
1,Cc1ccccc1-c1cncnc1N1CCN(C)CC1,> 20
2,N#Cc1cccc(NC(=O)N2CCCC3(CCN(C(=O)c4cc(C(F)(F)F)cc(C(F)(F)F)c4)CC3)C2)c1,> 20
3,COCCNc1ncnc2ccc(-c3ccccc3C)cc12,> 20
4,c1cncc(-c2cncnc2-n2ccnc2)c1,> 20
5,COc1ccccc1-c1nccc(NCc2cnc(C)cn2)n1,> 20
6,COCC(=O)N1CCC2(CC1)CN(Cc1ccc(C#N)cc1)C2,> 20
7,O=C(c1cccc(F)c1)N1CCC2(CC1)CCN(c1ccccn1)CC2,> 20
8,CC(=O)N1CCC2(CCN(Cc3ccncc3)CC2)CC1,> 20
9,O=C(c1cccc(F)c1)N1CCC2(CCN(Cc3cc(C(F)(F)F)cc(C(F)(F)F)c3)CC2)CC1,> 20
10,COc1cccc(-c2cc(NCc3cccc(C)c3)ncn2)c1,> 20
11,Cc1cnc(CNc2ccnc(-c3cccnc3)n2)cn1,> 20
12,COc1ccccc1CNc1ncnc2ccc(-c3cccc(C#N)c3)cc12,> 20
13,COCC(=O)N1CCC2(CCCN(Cc3cc(C(F)(F)F)cc(C(F)(F)F)c3)C2)CC1,> 20
14,FC(F)(F)c1ccccc1-c1cc(NCc2cccnc2)ncn1,> 20
15,Cc1noc(C)c1-c1nccc(Nc2ccc(F)cc2)n1,> 20
16,CC(C)NC(=O)N1CC[C@@]2(CCCN(C(=O)c3ccncc3)C2)C1,> 20
17,Cn1cccc1C(=O)N1CCC[C@@]2(CCN(Cc3ccc(C#N)cc3)C2)C1,> 20
18,O=C(c1cnccn1)N1CCC2(CC1)CN(c1cccc(-c3ccccc3)c1)C2,> 20
19,O=C(c1ccncc1)N1CCC2(CC1)CCN(c1ncccn1)CC2,> 20
20,O=c1cnc2cnc(N3CCOCC3)nc2n1C[C@H]1CCCO1,> 20

row,Compound,Potency [µM]
1,O=c1c(CCc2ccccc2)nc2cncnc2n1Cc1ccc(F)cc1,> 20
2,O=C(c1csnn1)N1CCC2(CCN(Cc3nccs3)CC2)CC1,> 20
3,N#Cc1cccc(-c2nc3cnc(N4CCOCC4)nc3n(C[C@H]3CCCO3)c2=O)c1,> 20
4,CN1CCN(c2ncc3nc(-c4ccc(Cl)cc4)c(=O)n(C4CC4)c3n2)CC1,> 20
5,COc1cccc(Nc2ncc3nc(-c4cccs4)c(=O)n(CCC#N)c3n2)c1,> 20
6,O=c1cnc2cnc(Nc3ccccc3)nc2n1Cc1ccc(F)cc1,> 20
7,c1ccc(-c2cccc(N3CC4(CCNCC4)C3)c2)cc1,> 20
8,CN(C)C(=O)c1ccc(-c2nc(-n3ccnc3)c3ccccc3n2)cc1,> 20
9,COc1ccccc1-c1ccc2ncnc(N(C)Cc3ccco3)c2c1,> 20
10,O=c1c(-c2ccccc2)nc2cncnc2n1Cc1ccccc1,> 20
11,COCCn1c(=O)c(-c2ccc(Cl)cc2)nc2cnc(Oc3ccccc3)nc21,> 20
12,CN1CCN(c2ncc3nc(-c4ccccc4)c(=O)n(-c4ccccc4)c3n2)CC1,> 20
13,COCCn1c(=O)cnc2cnc(Oc3ccc(OC)cc3)nc21,> 20
14,CCNc1ncc2nc(C)c(=O)n(-c3ccc(OC)cc3)c2n1,> 20
15,O=C(c1ccncc1)N1CCC[C@@]2(CCN(c3ccncc3)C2)C1,> 20
16,CCNc1ncc2nc(C)c(=O)n(Cc3cccc(OC)c3)c2n1,> 20
17,Cc1noc(C)c1-c1ccc2ncnc(NCCN3CCOCC3)c2c1,> 20
18,COc1ccc(Oc2ncc3nc(-c4ccccc4)c(=O)n(C4CC4)c3n2)cc1,> 20
19,COCC(=O)N1CCC2(CCN(Cc3cc(C(F)(F)F)cc(C(F)(F)F)c3)CC2)CC1,> 20
20,COc1ccc(Oc2ncc3nc(-c4ccc(OC)cc4)c(=O)n(C)c3n2)cc1,> 20
